High-throughput results from PubChem BioAssay.
D3 ag – activates the human D3 dopamine receptor; P35462; D3R DiscoveRx beta-arrestin cells, luminescence, 90 min; max activation, %; 410,000 tested, 0.58% active; AID 652048; in the data active = max activation above about 30%
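Agonist mode: compounds and dopamine controls were applied to plated cells for 90 min at 37 degrees C after an overnight attachment at 1500 cells/well. Luminescent read-out followed 30 - 60 minutes at room temperature with DiscoveRx detection reagent.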
B2AR arrestin – recruits beta-arrestin to the human beta2-adrenergic receptor; AID 492947; 330,000 tested, 0.02% active; beta-arrestin recruitment to beta2AR, cell-based reporter; P07550; Potency, µM (series often up to 46.1 µM), hits mostly activators; note: nearly all actives have a fitted effect of over 65% in size
Target sequence (P07550 whole entry, looked up): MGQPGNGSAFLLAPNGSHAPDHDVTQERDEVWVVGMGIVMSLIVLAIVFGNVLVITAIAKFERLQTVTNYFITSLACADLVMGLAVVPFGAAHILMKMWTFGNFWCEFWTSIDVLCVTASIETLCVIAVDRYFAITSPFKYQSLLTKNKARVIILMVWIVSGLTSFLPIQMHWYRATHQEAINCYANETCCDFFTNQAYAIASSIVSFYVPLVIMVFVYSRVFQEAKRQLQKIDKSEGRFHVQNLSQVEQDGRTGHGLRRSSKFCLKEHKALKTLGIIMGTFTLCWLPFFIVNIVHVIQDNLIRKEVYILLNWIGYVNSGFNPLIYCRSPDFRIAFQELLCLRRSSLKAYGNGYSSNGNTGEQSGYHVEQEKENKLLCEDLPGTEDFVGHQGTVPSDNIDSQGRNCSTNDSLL
a7 integrin act – activators of alpha7 integrin expression for muscular dystrophy. alpha7betagal myoblasts, beta-gal FDG fluorescence, 48 h. Potency, µM (titrated, usually from 38.3 µM), actives largely listed as activators. 350,000 tested, 0.064% active; note: nearly all actives have a fitted effect of over 60% in size
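alpha7betagal+/- myoblasts (passage 13, 250/well) treated 48 h at 37C with compounds at 1:260 dilution of DMSO stock. Lysed, then beta-galactosidase activity read as FDG fluorescence (ex 480/em 540) after 30 min, with pre-read for autofluorescence.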
DRD3 antagonist – D3 dopamine receptor (human) antagonism; max response, negative = inhibition, %; D3R cells, DiscoveRx beta-arrestin luminescence, antagonist mode; hits give low values; 360,000 tested, 2.5% active; in the data active = max response below about -50%; inconclusive = no clear call, values can overlap the other calls
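Cells expressing the human receptor were seeded at 1500 cells/well, incubated overnight at 37 degrees C in 5% CO2, then exposed to library compounds with dopamine controls for 90 minutes at 37 degrees C before luminescent detection.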
mIDH1 inhibitor – blocks human mutant IDH1 R132H enzyme; IDH1-R132H enzyme, NADPH consumption, diaphorase/resazurin fluorescence; O75874; 390,000 tested, 0.093% active; Potency, µM (doses to about 76.6 µM), most hits filed as inhibitors; note: nearly all actives have a fitted effect of over 65% in size
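IDH1-R132H (0.5 ug/mL dispensed) in pH 7.5 Tris buffer was preincubated 30 min with compound, then given a substrate mix of 0.016 mM NADPH and 2 mM alpha-KG for 80 min at room temperature; remaining NADPH was read by diaphorase/resazurin fluorescence.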
Of the large screens only hits and unclear results are named; the others gave an inactive call. This is a sample that favours compounds with a hit; in the whole collection about 2.9% have one here. Unless noted, calls come from the whole dose curve; as a rule, active = well fitted curve in the direction sought with a large enough effect; inconclusive = small, poorly fitted or top-dose-only effect, or another doubt; inactive = no such curve, though single readings can be large; an effect the other way counts as inactive or inconclusive.

COc1ccc(NC(=O)CCCC(=O)O)cc1Cl	a7 integrin act inconclusive, DRD3 antagonist -50
CCCN(CCC)CCOc1cc(C)ccc1C(C)C	DRD3 antagonist inconclusive
Cc1ccc(/C=C(\C#N)C(=O)NC(C)c2ccccc2)o1 (configuration not stated)	none
Cc1csc(NC(=O)CCNS(=O)(=O)c2ccc3c(c2)c(=O)n(C)c(=O)n3C)n1	DRD3 antagonist -92.8
COc1ccc(OC)c(CNC(=O)c2ccc(NC(=O)c3nsc4ccccc34)cc2)c1	none (no result: B2AR arrestin, a7 integrin act, DRD3 antagonist)
N#CC(C#N)=C1C=CC=CN1/C(=C\c1ccco1)C(=O)c1ccc(Cl)cc1	DRD3 antagonist -108
CCOC(=O)c1cccc(NC(=O)Cc2ccc(NC(=O)N3CCCCc4ccccc43)cc2)c1	none (no result: B2AR arrestin, a7 integrin act, DRD3 antagonist)
[O-][n+]1ccccc1SSc1cccc[n+]1[O-]	none (no result: B2AR arrestin, a7 integrin act, DRD3 antagonist, mIDH1 inhibitor)
O=C(COc1cc2oc(=O)c3c(c2cc1Cl)CCC3)NCC1CCC(C(=O)O)CC1 (configuration not stated)	a7 integrin act inconclusive
CCc1ccc(OC2(C)CCN(Cc3ccc(SC)cc3)C2)cc1 (configuration not stated)	DRD3 antagonist -60 (no result: B2AR arrestin, a7 integrin act, mIDH1 inhibitor)
O=C(Nc1ccccc1)N1CCC(c2ccccc2)C1 (configuration not stated)	none
O=C(CCc1nc(-c2ccccc2F)no1)NCc1ccco1	DRD3 antagonist -87.9
O=C(NCC1CCCN1S(=O)(=O)c1cccs1)C(=O)Nc1ccccc1Cl (configuration not stated)	none
COC(=O)CS(=O)(=O)c1nc2ccccc2nc1N1CCCCC1	none (no result: B2AR arrestin, a7 integrin act, DRD3 antagonist)
CC1(C)CC(CC(=O)NC(=S)Nc2ccc([N+](=O)[O-])cc2)C(=O)O1 (configuration not stated)	DRD3 antagonist -83
COc1ccc2nc(SCC(=O)N3CCN(c4ccc(F)cc4)CC3)c(C#N)cc2c1	DRD3 antagonist -58
Cn1c(Cc2nc3ccccc3n2C)nc2ccccc21	none
CCc1nc2ccccc2n1CC1CC1(Cl)Cl (configuration not stated)	none
N#Cc1c(NC(=O)/C=C/c2ccco2)sc2c1CCCC2	DRD3 antagonist -59.6
COc1ccc(CCNC(=O)c2cc(-c3cc(C)ccc3O)n[nH]2)cc1OC	a7 integrin act 10µM
Cc1cc(OCC(=O)NC2CCN(Cc3ccccc3)CC2)c2c(C)c(C)c(=O)oc2c1	DRD3 antagonist -81.7
O=C(COC(=O)c1ccc([N+](=O)[O-])cc1)Nc1cccnc1Cl	none (no result: B2AR arrestin)
CCCCNC(=O)c1cc(-c2ccc(OC)cc2)nc2n[nH]c(-c3cccc([N+](=O)[O-])c3)c12	none (no result: B2AR arrestin, a7 integrin act, DRD3 antagonist)
Cn1c(=O)c([N+](=O)[O-])c(NCCCn2ccnc2)c2ccccc21	none
O=C(Nc1ccccc1)NC1CCN(Cc2ccccc2)CC1	none (no result: D3 ag, DRD3 antagonist)
CCOc1cc(C(=O)Nc2ccc(C(=O)NCCN(CC)CC)cc2)ccc1OCC(=O)N1CCOCC1	none
S=c1[nH]nc(-c2ccc(Br)o2)n1Cc1ccccc1	DRD3 antagonist -82
CCOc1cccc(C(=O)Nc2cccc(-c3nnc(-c4ccc(C)cc4)o3)c2)c1	none
CN(C)CC/C=C1\c2ccccc2COc2ccccc21	DRD3 antagonist -77 (no result: a7 integrin act)
Cc1cc(F)ccc1NC(=O)C(C(C)C)N1Cc2ccccc2C1=O (configuration not stated)	none (no result: B2AR arrestin, a7 integrin act, DRD3 antagonist)
CCN(C[C@H]1N[C@@](Cc2ccccc2)(C(=O)OC)[C@H]2C(=O)N(Cc3ccccc3)C(=O)[C@@H]12)S(=O)(=O)c1ccc(-c2ccccc2)cc1	none
COc1ccc(OC)c(S(=O)(=O)N2CCCC2C(=O)NC(C)c2ccccc2)c1 (configuration not stated)	none
CCOc1ccc(-n2c(N)c(C(=O)NCc3ccco3)c3nc4ccccc4nc32)cc1	DRD3 antagonist -79
CCc1ccccc1NC(=O)NC1CCCCC1	none
OC(CNC1Cc2ccccc2C1)COc1ccc(F)cc1 (configuration not stated)	DRD3 antagonist -64
O=S(=O)(c1ccc(N=C2NN=C(c3cc(F)ccc3F)CS2)cc1)N1CCOCC1	mIDH1 inhibitor 26µM
C[C@@H]1C[C@H]2[C@@H]3CCC4=CC(=O)C=C[C@]4(C)[C@@]3(F)[C@@H](O)C[C@]2(C)[C@@]1(O)C(=O)COC(=O)c1cccc(S(=O)(=O)O)c1	none (no result: B2AR arrestin, a7 integrin act, DRD3 antagonist, mIDH1 inhibitor)
O=C(O)c1cn(-c2ccc(F)cc2)c2cc(N3CCNCC3)c(F)cc2c1=O	none (no result: B2AR arrestin, a7 integrin act)
COc1ccc(C(CNC(=O)C(C)(C)Oc2ccc(Cl)cc2)N2CCCC2)cc1 (configuration not stated)	DRD3 antagonist -114
O=C(CCc1nnc2ccc(N3CCCC3)nn12)Nc1cc(F)ccc1F	none
CCc1ccc2[nH]c(=O)c(C(c3nnnn3CC3CCCO3)N3CCCc4ccccc43)cc2c1 (configuration not stated)	D3 ag 38
O=C(NCCc1ccccc1Cl)c1ccc2c(c1)nc1n2CCCCC1	none (no result: B2AR arrestin, a7 integrin act, DRD3 antagonist)
Cc1ccc(OCCNCC(O)COc2ccccc2)cc1 (configuration not stated)	DRD3 antagonist -83
OC(CSc1ccccc1)CN1CCN(c2ccc(Cl)cc2)CC1 (configuration not stated)	DRD3 antagonist -85.5 (no result: B2AR arrestin)
COC(=O)[C@]1(Cc2ccccc2)N[C@H](CN(C)C(=O)Nc2ccc(OC)cc2)[C@@H]2C(=O)N(C)C(=O)[C@@H]21	DRD3 antagonist -53
CCc1ccccc1NC(=O)COC(=O)c1cn(CC)c2nc(C)ccc2c1=O	none (no result: B2AR arrestin, a7 integrin act, DRD3 antagonist)
COC(=O)c1nn(-c2ccc(OC)cc2)c(=O)cc1O	none
Cc1ccc(NC(=O)CSc2nnc(-c3ccncc3)n2N)cc1C	DRD3 antagonist -70
CNCc1ccccc1OCC(=O)Nc1ccccc1	DRD3 antagonist -52
CCOC(=O)c1ccc(NC(=O)Nc2cc3c(cc2N2CCCC2)n(C)c(=O)n3C)cc1	none (no result: B2AR arrestin, a7 integrin act, DRD3 antagonist)
CCCCC(=O)O[C@]1(C(=O)CO)[C@H](C)C[C@H]2[C@@H]3CCC4=CC(=O)C=C[C@]4(C)[C@@]3(F)[C@@H](O)C[C@@]21C	none (no result: B2AR arrestin, a7 integrin act, DRD3 antagonist, mIDH1 inhibitor)
COc1ccccc1CC(=O)Nc1ccc2nc(Nc3cccc(Cl)c3)cc(C)c2c1	none (no result: B2AR arrestin, a7 integrin act, DRD3 antagonist)
Cc1ccccc1CNC(=O)c1ccccc1C	none
CC1CCN(CCc2nc3cc(NS(=O)(=O)c4ccccc4)ccc3n2C)CC1	DRD3 antagonist -75
Cc1c(-c2nsc(NC(=O)c3cccs3)n2)nnn1-c1ccc(F)cc1	none (no result: B2AR arrestin, a7 integrin act, DRD3 antagonist)
Cc1noc(NS(=O)(=O)c2ccc(NC(=O)Nc3ccc(Cl)c(Cl)c3)cc2)c1C	DRD3 antagonist -77.1
OC(CNC1CCCCCC1)COc1cccc2ccccc12 (configuration not stated)	a7 integrin act inconclusive, DRD3 antagonist -75
CCN1C(=O)c2ccccc2C1Nc1ccc(OCCN2CCCCC2)cc1 (configuration not stated)	none (no result: B2AR arrestin, a7 integrin act, DRD3 antagonist, mIDH1 inhibitor)
